TDP1 block = inhibitors of human tyrosyl-DNA phosphodiesterase TDP1; 0.28% of 350,000 active; Q9NUW8; Potency, µM (series often up to 130 µM), for the others: at the highest dose activity change, negative = inhibition, most hits filed as inhibitors; AID 485290; recombinant TDP1, AlphaScreen DNA substrate cleavage; also: potency is read from the fitted curve at half-maximal effect; % is scaled to controls: 0 for no effect and ±100 for the full control effect; nearly all actives have a fitted effect of over 40% in size
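Compounds were preincubated with Tdp1 (1 nM final) for 15 min at room temperature before substrate (15 nM final) started a 5 min reaction; beads (10 ug/ml final) were then added for 10 min before AlphaScreen detection.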
Pol eta inh-1 = inhibitors of human DNA polymerase eta | Q9Y253 | recombinant Pol eta, fluorescent DNA replication assay | Potency, µM (doses to about 114 µM), for inactives: top-dose activity change, negative = inhibition, actives largely listed as inhibitors | 1.2% of 390,000 active; also: potency is read from the fitted curve at half-maximal effect; % is scaled to controls: 0 for no effect and ±100 for the full control effect
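Fluorescent replication assay: 50 nM final substrate added after a 15 min room-temperature compound preincubation with 10 nM enzyme. Signal taken at 0 min and again at 10 min.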
Pol beta inh = blocks human DNA polymerase beta activity. 1.3% of 340,000 active. P06746. AID 485314. Pol beta primer extension/strand displacement, fluorescence kinetic. Potency, µM (titrated, usually from 114 µM), without a hit: at the top dose activity change, negative = inhibition, most hits filed as inhibitors; also: potency is read from the fitted curve at half-maximal effect; % is scaled to controls: 0 for no effect and ±100 for the full control effect
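Human Pol beta at 10 nM; strand-displacement substrate 50 nM final. Compound exposure 15 min at room temperature before start, reaction 10 min at room temperature.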
POLI inh = inhibitors of human DNA polymerase iota; Q9UNA4; Pol iota fluorescent replication assay, 10 min; Potency, µM (titrated, usually from 115 µM), inactives show at the top dose activity, negative = inhibition, most hits filed as inhibitors; 1% of 390,000 active; also: potency is read from the fitted curve at half-maximal effect
Target sequence (Q9UNA4 whole entry, looked up): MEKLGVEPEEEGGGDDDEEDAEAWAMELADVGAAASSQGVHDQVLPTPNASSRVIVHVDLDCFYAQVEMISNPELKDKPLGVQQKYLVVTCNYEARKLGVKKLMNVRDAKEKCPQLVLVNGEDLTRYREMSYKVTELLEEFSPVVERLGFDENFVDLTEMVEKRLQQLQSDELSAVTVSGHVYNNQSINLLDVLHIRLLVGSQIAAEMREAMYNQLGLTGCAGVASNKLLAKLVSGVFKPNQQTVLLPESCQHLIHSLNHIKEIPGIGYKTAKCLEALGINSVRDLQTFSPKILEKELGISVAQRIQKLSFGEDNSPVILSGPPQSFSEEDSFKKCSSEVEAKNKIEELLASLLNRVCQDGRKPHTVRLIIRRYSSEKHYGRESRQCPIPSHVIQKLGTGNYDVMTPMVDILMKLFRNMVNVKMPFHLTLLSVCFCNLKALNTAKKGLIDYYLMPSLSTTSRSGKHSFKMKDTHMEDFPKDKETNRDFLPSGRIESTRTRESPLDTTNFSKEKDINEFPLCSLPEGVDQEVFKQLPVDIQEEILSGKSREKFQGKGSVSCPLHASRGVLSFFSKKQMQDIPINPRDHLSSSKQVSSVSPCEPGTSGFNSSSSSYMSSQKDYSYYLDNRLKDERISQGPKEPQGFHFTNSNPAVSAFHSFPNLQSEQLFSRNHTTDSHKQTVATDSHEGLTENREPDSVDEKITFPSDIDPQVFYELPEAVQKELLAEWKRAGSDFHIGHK
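Fluorescent replication assay read twice, at 0 min and 10 min after adding 50 nM (final) substrate. Enzyme (10 nM) and compounds were first incubated 15 min at room temperature; enzyme-free buffer wells were negative controls.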
FEN1 inhibitor = blocks human flap endonuclease 1; Potency, µM (titrated, usually from 114 µM), inactives show at the highest dose activity change, negative = inhibition, hits mostly inhibitors; Recombinant FEN1 flap cleavage, fluorescence, 15 min; 0.35% of 390,000 active; AID 588795; P39748; also: potency is read from the fitted curve at half-maximal effect; % is scaled to controls: 0 for no effect and ±100 for the full control effect; nearly all actives have a fitted effect of over 65% in size
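Enzyme 10 nM, 15 min RT preincubation with compound; start with substrate 50 nM final; reads at 0 and 15 min; qHTS titration, four-parameter Hill fit.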
Pol kappa inh-1 = inhibitors of human DNA polymerase kappa | Q9UBT6 | purified Pol kappa, fluorescent DNA synthesis assay, 10 min | Potency, µM (top dose mostly 107 µM), for inactives: top-dose activity, negative = inhibition, usual class: inhibitors | 0.53% of 400,000 active | AID 588579; also: potency is read from the fitted curve at half-maximal effect; % is scaled to controls: 0 for no effect and ±100 for the full control effect
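Fluorescent qHTS in 1536-well format: enzyme (10 nM) and compound sat 15 min at room temperature before 50 nM substrate (final) was added. Signal taken at 0 and 10 min; no-enzyme buffer wells were negative controls.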
GALK confirm = confirmation of human galactokinase (GALK) inhibitors | shares compounds with Pol eta inh-1 | AID 2015 | Potency, µM (highest dose often 115 µM), inactives show at the highest dose activity, negative = inhibition, most hits filed as inhibitors | 70% of 150 active | purified GALK, Kinase-Glo ATP depletion luminescence
Redox cycling = generates H2O2 by redox cycling, flagging GALK artifacts | shares compounds with Pol eta inh-1 | Phenol red-HRP H2O2 redox cycling, absorbance 600 nm | Potency, µM (highest dose often 115 µM), without a hit: at the top dose activity change, negative = H2O2 signal, most hits filed as inhibitors | 40% of 150 active
HEK293 viability = counter-screen for GALK inhibitors: HEK293 cell cytotoxicity; AID 2547; HEK-293 viability, ATP luminescence (CellTiter-Glo), 24/48 h; Potency, µM (doses to about 46.1 µM), for inactives: top-dose activity change, negative = cytotoxicity, usual class: inhibitors; shares compounds with Pol eta inh-1; 10% of 170 active; also: potency is read from the fitted curve at half-maximal effect; % is scaled to controls: 0 for no effect and ±100 for the full control effect
Pol kappa inh-2 = Pol kappa (human) inhibition, cherry-pick confirmation. 76% of 920 active. AID 720501. shares compounds with Pol eta inh-1. purified Pol-kappa, fluorescent strand-displacement substrate. Potency, µM, most hits filed as inhibitors; also: potency is read from the fitted curve at half-maximal effect
Pol eta inh-2 = confirmation of human DNA polymerase eta inhibitors; Potency, µM, actives largely listed as inhibitors; 64% of 2,600 active; shares compounds with Pol eta inh-1; Pol eta primer extension, TAMRA/BHQ fluorescence, 10 min; AID 720502; also: potency is read from the fitted curve at half-maximal effect
Numbers without * were called inactive; ? = inconclusive; nt = no result shown; [ ] = dose if it differs, or a comment. Sampled rows, rich in hits. Any-hit rate of the full collection: about 2.4%. Calls follow the shape of the dose curve; as a rule, active = well fitted curve in the direction sought with a large enough effect; inconclusive = small, poorly fitted or top-dose-only effect, or another doubt; inactive = no such curve, though single readings can be large; an effect the other way counts as inactive or inconclusive.

SMILES	TDP1 block	Pol eta inh-1	Pol beta inh	POLI inh	FEN1 inhibitor	Pol kappa inh-1	Pol eta inh-2	others
N#Cc1c(SCC(=O)Nc2nc3ccccc3s2)sc2c(O)cc(=O)[nH]c12	nt	4.47µM*	nt	6.31µM*	17.8µM*	12.6µM*	30.1*	Pol kappa inh-2=18.9*
Cc1cccc(C(=O)OCC(=O)NCc2cccs2)c1	-5.1%	0.9%	16.9%	18.4%	2.9%	-15.6%	nt
O=C(O)c1cccc(-c2ccc(/C=N/NC(=O)C3COc4ccccc4O3)o2)c1 (stereo not given)	?	28.2µM*	20µM*	?	-8.5%	?	60.1*
COc1ccc(N2CC(C(=O)Nc3nnc(SCC(=O)NCc4ccco4)s3)CC2=O)cc1 (stereo not given)	1.7%	22.4µM*	?	?	-16.6%	-42.4%	?	Pol kappa inh-2=42.3*
Cc1ccc(/C=C2\C(=N)N3N=C(CC(=O)N4CCCCC4)SC3=NC2=O)cc1	5.1%	?	-20.7%	?	-15.0%	?	19*
O=C(COC(=O)c1n[nH]c(=O)c2ccccc12)Nc1cccc(S(=O)(=O)N2CCOCC2)c1	nt	-1.5%	nt	18.2%	14.2%	6.6%	nt
CCc1ccc(-c2nc(SCC(=O)NC3CC3)n[nH]2)cc1	nt	-16.8%	nt	40.6%	-4.4%	-5.3%	nt
O=C1N=C(N2C=CC(=C3C=CNC=C3)C=C2)/C(=C/N=NC(=O)c2ccccc2O)S1	9.2%	17.8µM*	14.1µM*	31.6µM*	?	?	75.7*
O=C1c2ccccc2C(=O)N1c1cnc2ccccc2c1	1.3%	nt	nt	nt	nt	nt	nt
CCc1ccc(OCC(=O)N/N=C\c2ccco2)c([N+](=O)[O-])c1	-5.3%	?	?	20µM*	-9.8%	79.4µM*	?
O=C(N/N=C/c1cn(-c2ccccc2)nc1-c1ccc(F)cc1)c1ccc2c(c1)OCO2	5.2%	-7.4%	2.0%	1.8%	-7.4%	-24.1%	nt
COCc1ccc(CN2CCC(C(=O)Nc3cccc(-c4cscn4)c3)CC2)o1	3.9%	3.6%	2.5%	-12.5%	-14.5%	-4.6%	nt
O=C(O)c1cccc(-c2ccc(/C=N/Nc3nn[nH]n3)o2)c1	-15.0%	?	?	26.5%	-15.5%	?	67.5*
CS(=O)(=O)c1ccc(C(=O)Nc2nc(-c3ccco3)c(-c3ccco3)s2)cc1	9.8%	5.01µM*	nt	1.58µM*	56.2µM*	3.16µM*	42.6*
Cc1ccc2c(c1)c1c(c(=O)n(Cc3ccccc3)c(=O)n1Cc1cccc(F)c1)n2C	0.0%	?	2.9%	13.4%	-2.3%	-10.2%	nt
O=C(O)c1cccc(COc2ccc3c(c2)CCC3)c1	1.4%	39.8µM*	22.4µM*	?	-11.4%	?	47.8*
Cc1cc(C)c2c(C)nn(-c3ccccc3)c2n1	-7.0%	1.5%	-2.8%	-1.2%	-6.1%	-2.8%	nt
O=C(O)CN1C(=O)/C(=C\c2cccc(OCc3ccc(Cl)cc3Cl)c2)SC1=S	0.0%	79.4µM*	-0.2%	?	?	-8.5%	?	Pol kappa inh-2=47.4*
Cc1nnc(SCC2=C(C(=O)O)N3C(=O)C(NC(=O)Cn4ncc(Cl)c4C)C3SC2)s1 (stereo not given)	-2.7%	17.8µM*	31.6µM*	?	-15.9%	?	26.9*
O=C(CSCc1ccccc1)N1CCN(S(=O)(=O)c2ccc(F)cc2)CC1	0.7%	4.9%	-13.3%	20.6%	0.0%	1.0%	nt	GALK confirm=-7.3%;Redox cycling=-1.4%;HEK293 viability=3.0%
O=C(N/N=C/c1cccs1)c1ccccn1	4.0%	-0.9%	0.8%	26.5%	-15.4%	-3.5%	nt
CN(C)c1ccc(-c2nnc(SCC(=O)NCc3ccco3)n2C)cc1	nt	nt	nt	-25.7%	13.1%	-16.2%	nt
COc1ccc2oc(C(=O)Nc3ccc(N4CCOCC4)cc3)c(C)c2c1	-0.2%[0.505 µM]	12.6µM*	nt	?	-4.5%	?	37.9*
COc1ccc(C2Nc3ccccc3C(=O)N2Cc2ccccc2)cc1COc1ccccc1OC (stereo not given)	2.9%	nt	nt	nt	nt	nt	nt
O/N=C/c1cc(Br)ccc1OCc1ccccc1F	nt	-6.5%	nt	4.6%	?	-2.0%	nt
SMILES	TDP1 block	Pol eta inh-1	Pol beta inh	POLI inh	FEN1 inhibitor	Pol kappa inh-1	Pol eta inh-2	others
CCCSc1nc2sc3c(c2c(=O)[nH]1)CC(C)CC3 (stereo not given)	7.7%	-16.7%	5.3%	29.7%	13.0%	0.7%	nt
COc1ccc(NC(=O)c2ccco2)cc1NC(=O)c1cc(Cl)ccc1OC	-5.3%	89.1µM*	?	-17.2%	-21.5%	-1.0%	nt	Pol kappa inh-2=42.3*
O=C(O)c1ccc(NCc2cccnc2)c([N+](=O)[O-])c1	nt	-4.0%	53.6%	-5.7%	29.1%	7.2%	nt
COc1ccc(CNCc2ccc(C(=O)O)s2)cc1	5.1%	-15.1%	4.8%	25.5%	4.5%	-16.6%	nt
O=[N+]([O-])c1cc(Br)cc(C=Nc2ccc3c(c2)OCO3)c1O	9.4%	79.4µM*	25.1µM*	?	?	?	75.7*
COc1cc(/C=C2\C(=O)N(c3ccc(NC(C)=O)cc3)N=C2c2ccccc2)ccc1O	8.2%	10.2%	49.2%	?	-28.2%	-10.4%	nt
Cc1ccc(S(=O)(=O)NC(=O)O[C@@H]2C(=O)c3cc(Br)ccc3O[C@H]2c2ccc3c(c2)OCO3)cc1	-3.1%	nt	nt	nt	nt	nt	nt
COc1ccc(NC(=O)C2CCN(S(=O)(=O)c3cn(C)cn3)CC2)cc1Cl	1.2%	-6.7%	32.2%	8.6%	-1.6%	-5.3%[60.1 µM]	nt
CN(C)S(=O)(=O)c1cccc(NC(=O)COC(=O)/C=C/c2ccco2)c1	nt	?	31.6µM*	-53.9%	-6.5%	-37.7%	?
